Test results from the supplement of paper PMC8975748.
Structures can show the parent of a compound that is named as a salt. ± gives the standard deviation of the averaged measurements.

Assays:
[1] = test system: Saccharomyces cerevisiae BY4741 SeMeCo community; assay: mean cell size (pixel area) (pixels); higher = larger cells; details: 10 µM; 24 h; SM minimal medium
Method in brief: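 Plates of 384 wells were acoustically predosed with drug at a final 10 µM in SM medium, and 70 µl of a Saccharomyces cerevisiae BY4741 preculture diluted from OD600 = 1.0 to OD600 = 0.3 was added for 24 h. The yeast formed a four-plasmid fluorescent community in which each plasmid complements one auxotrophy and carries a fluorescent marker. Fixed cells were imaged by automated confocal microscopy and analysed in Harmony for mean cell pixel area per well. Values are means of 3 replicates. Same SeMeCo high-content imaging drug screen: Selleck FDA-approved drugs at 10 µM, 24 h in SM medium, 384-well plates, 3 replicates.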

[2] = test system: Saccharomyces cerevisiae BY4741 SeMeCo community; assay: z-score of prototroph abundance vs DMSO median; higher = larger share of this subpopulation than in DMSO controls; details: 10 µM; 24 h; SM minimal medium; subpopulation (auxotrophy): Prototroph
Method in brief: (§1)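 A Saccharomyces cerevisiae BY4741 community carried four plasmids, each restoring one auxotrophy and encoding a distinct fluorescent protein. It was pre-grown overnight to OD600 1.0, diluted to 0.3, and 70 µl was added to 384-well plates acoustically predosed with library drugs (10 µM final), then grown 24 h in minimal SM medium. Cells were paraformaldehyde-fixed and imaged by automated confocal microscopy, with single-auxotroph fluorescent strains setting thresholds and autofluorescence correction. Each subpopulation's abundance was scored as a z-score against the vehicle-well median.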

[3] = test system: Saccharomyces cerevisiae BY4741 SeMeCo community; assay: z-score of subpopulation abundance vs DMSO median, subpopulation auxotrophic for M; higher = larger share of this subpopulation than in DMSO controls; details: 10 µM; 24 h; SM minimal medium; subpopulation (auxotrophy): M
Method in brief: as §1

[4] = test system: Saccharomyces cerevisiae BY4741 SeMeCo community; assay: z-score of subpopulation abundance vs DMSO median, subpopulation auxotrophic for L; higher = larger share of this subpopulation than in DMSO controls; details: 10 µM; 24 h; SM minimal medium; subpopulation (auxotrophy): L
Method in brief: as §1

[5] = test system: Saccharomyces cerevisiae BY4741 SeMeCo community; assay: z-score of subpopulation abundance vs DMSO median, subpopulation auxotrophic for U; higher = larger share of this subpopulation than in DMSO controls; details: 10 µM; 24 h; SM minimal medium; subpopulation (auxotrophy): U
Method in brief: as §1

[6] = test system: Saccharomyces cerevisiae BY4741 SeMeCo community; assay: z-score of subpopulation abundance vs DMSO median, subpopulation auxotrophic for LU; higher = larger share of this subpopulation than in DMSO controls; details: 10 µM; 24 h; SM minimal medium; subpopulation (auxotrophy): LU
Method in brief: as §1

[7] = test system: Saccharomyces cerevisiae BY4741 SeMeCo community; assay: z-score of subpopulation abundance vs DMSO median, subpopulation auxotrophic for LM; higher = larger share of this subpopulation than in DMSO controls; details: 10 µM; 24 h; SM minimal medium; subpopulation (auxotrophy): LM
Method in brief: as §1

[8] = test system: Saccharomyces cerevisiae BY4741 SeMeCo community; assay: z-score of subpopulation abundance vs DMSO median, subpopulation auxotrophic for HM; higher = larger share of this subpopulation than in DMSO controls; details: 10 µM; 24 h; SM minimal medium; subpopulation (auxotrophy): HM
Method in brief: as §1

[9] = test system: Saccharomyces cerevisiae BY4741 SeMeCo community; assay: z-score of subpopulation abundance vs DMSO median, subpopulation auxotrophic for UM; higher = larger share of this subpopulation than in DMSO controls; details: 10 µM; 24 h; SM minimal medium; subpopulation (auxotrophy): UM
Method in brief: as §1

[10] = test system: Saccharomyces cerevisiae BY4741 SeMeCo community; assay: z-score of subpopulation abundance vs DMSO median, subpopulation auxotrophic for HL; higher = larger share of this subpopulation than in DMSO controls; details: 10 µM; 24 h; SM minimal medium; subpopulation (auxotrophy): HL
Method in brief: as §1

[11] = test system: Saccharomyces cerevisiae BY4741 SeMeCo community; assay: z-score of subpopulation abundance vs DMSO median, subpopulation auxotrophic for HLU; higher = larger share of this subpopulation than in DMSO controls; details: 10 µM; 24 h; SM minimal medium; subpopulation (auxotrophy): HLU
Method in brief: as §1

[12] = test system: Saccharomyces cerevisiae BY4741 SeMeCo community; assay: z-score of subpopulation abundance vs DMSO median, subpopulation auxotrophic for HLM; higher = larger share of this subpopulation than in DMSO controls; details: 10 µM; 24 h; SM minimal medium; subpopulation (auxotrophy): HLM
Method in brief: as §1

[13] = test system: Saccharomyces cerevisiae BY4741 SeMeCo community; assay: z-score of subpopulation abundance vs DMSO median, subpopulation auxotrophic for HUM; higher = larger share of this subpopulation than in DMSO controls; details: 10 µM; 24 h; SM minimal medium; subpopulation (auxotrophy): HUM
Method in brief: as §1

[14] = test system: Saccharomyces cerevisiae BY4741 SeMeCo community; assay: z-score of subpopulation abundance vs DMSO median, subpopulation auxotrophic for LUM; higher = larger share of this subpopulation than in DMSO controls; details: 10 µM; 24 h; SM minimal medium; subpopulation (auxotrophy): LUM
Method in brief: as §1

[15] = test system: Saccharomyces cerevisiae BY4741 SeMeCo community; assay: z-score of subpopulation abundance vs DMSO median, subpopulation auxotrophic for HLUM; higher = larger share of this subpopulation than in DMSO controls; details: 10 µM; 24 h; SM minimal medium; subpopulation (auxotrophy): HLUM
Method in brief: as §1

[16] = test system: Saccharomyces cerevisiae BY4741 SeMeCo community; assay: z-score of subpopulation abundance vs DMSO median, subpopulation auxotrophic for H; higher = larger share of this subpopulation than in DMSO controls; details: 10 µM; 24 h; SM minimal medium; subpopulation (auxotrophy): H
Method in brief: as §1

[17] = test system: Saccharomyces cerevisiae BY4741 SeMeCo community; assay: z-score of subpopulation abundance vs DMSO median, subpopulation auxotrophic for HU; higher = larger share of this subpopulation than in DMSO controls; details: 10 µM; 24 h; SM minimal medium; subpopulation (auxotrophy): HU
Method in brief: as §1

Row | Compound | mean cell size [1] | z-score of prototroph abundance [2] | z-score of subpopulation abundance [3] | z-score of subpopulation abundance [4] | z-score of subpopulation abundance [5] | z-score of subpopulation abundance [6] | z-score of subpopulation abundance [7] | z-score of subpopulation abundance [8] | z-score of subpopulation abundance [9] | z-score of subpopulation abundance [10] | z-score of subpopulation abundance [11] | z-score of subpopulation abundance [12] | z-score of subpopulation abundance [13] | z-score of subpopulation abundance [14] | z-score of subpopulation abundance [15] | z-score of subpopulation abundance [16] | z-score of subpopulation abundance [17]
1 | CNCCC(Oc1ccc(C(F)(F)F)cc1)c1ccccc1 (stereo unspecified) [Fluoxetine HCl] | 12.4 ± 0.14 | 0.06 | 0.18 | -0.14 | 0 | 0.51 | 0 | -0.49 | 0.29 | -0.68 | 0.27 | -0.31 | -0.15 | 0.21 | 0.65 |  | 
2 | CC1=C(CC(=O)O)c2cc(F)ccc2/C1=C\c1ccc([S+](C)[O-])cc1 (stereo unspecified) [Sulindac] | 12.4 ± 0.21 | 0.27 | 0.53 | 1.59 |  | -0.59 | 1.7 | 0.57 | -1.2 | 0.1 | -0.15 | -0.2 | -0.07 | 0.36 | -0.02 | 0.69 | -0.74
3 | CC(C)[C@H]1CC[C@H](C(=O)N[C@H](Cc2ccccc2)C(=O)O)CC1 [Nateglinide] | 12.5 ± 0.12 | -0.85 | 1.18 | 0.26 | -0.59 | 0 | 0.32 | 0.65 | 0.38 | -0.02 | -0.32 | 0.89 | -0.11 | 1.15 | 0.69 | 0.66 | 
4 | C/C=C1\[C@H]2C=C(C)C[C@]1(N)c1ccc(=O)[nH]c1C2 [(-)-Huperzine A (HupA)] | 12.04 ± 0.12 | 0.12 | 1.03 | -0.33 |  | -0.37 | -0.7 | 0.12 | 0.89 | -1.26 | -0.57 | -0.61 | 0.11 |  | -0.57 | -1.16 | -0.26
5 | COC(=O)C1=C(C)NC(C)=C(C(=O)OC2CCCN(Cc3ccccc3)C2)C1c1cccc([N+](=O)[O-])c1 (stereo unspecified) [Benidipine HCl] | 12.4 ± 0.23 | -0.13 | 0.13 | 1.12 |  | 0.07 | 1.8 | 0.86 | -0.42 | 1.55 | 0.26 | 0.06 | 0.12 | 0.29 | -0.21 | 0.92 | -0.01
6 | N#Cc1ccc2[nH]cc(CCCCN3CCN(c4ccc5oc(C(N)=O)cc5c4)CC3)c2c1 [Vilazodone] | 12.2 ± 0.28 | 0.6 | 0.28 | 0.06 | -0.66 | -0.57 | 0.35 | -0.16 |  | -0.17 | 0.77 | 0.08 | -0.53 |  | 0.53 |  | -0.93
7 | O=c1[nH]c(=O)n([C@H]2C[C@H](O)[C@@H](CO)O2)cc1I [Idoxuridine] | 12.4 ± 0.2 | 0.18 | -0.27 | 0.48 | 0.23 | -0.03 | 0.06 | -0.13 | -0.05 | -0.43 | -0.57 | -0.75 | -0.68 | -0.31 | -0.73 | -0.48 | 
8 | NC[C@H]1O[C@H](O[C@H]2[C@H](O[C@@H]3O[C@H](CO)[C@@H](O)[C@H]3O)[C@@H](O)[C@H](N)C[C@@H]2N)[C@H](N)[C@@H](O)[C@@H]1O [Ribostamycin Sulfate] | 12.13 ± 0.035 | 0.31 | -0.49 | -0.39 | 0.39 | 0.09 | -0.67 | 0.04 |  |  | -0.07 | -0.38 | 0.24 |  | 0.36 | -0.21 | -0.5
9 | CCN(CC)CCOc1ccc2c(c1)C(=O)c1cc(OCCN(CC)CC)ccc1-2 [Tilorone dihydrochloride] | 12.3 ± 0.13 | 0.72 | -1.12 | -0.72 | 0.24 | -0.27 | -0.86 | -1.02 | -0.31 | -0.65 | -0.23 | 0.21 | -0.66 | -0.39 | -0.11 | 0.18 | 
10 | OCCN1CCN(CCCN2c3ccccc3Sc3ccc(Cl)cc32)CC1 [Perphenazine] | 12.3 ± 0.2 | -0.28 | -0.42 | -0.47 |  | 0.15 | -0.01 | 0.07 | 0.06 | 0.11 | 0.1 | 0 | 0.73 | 0.66 | -0.22 | 0.04 | 0.72
11 | O=C1[C@H]2CCCC[C@H]2C(=O)N1CCCCN1CCN(c2nsc3ccccc23)CC1 [Perospirone hydrochloride] | 12.5 ± 0.18 | 0.14 | -0.63 | 0.16 |  | 0.24 | -0.76 | -0.27 | -0.02 | -0.17 | 0.2 | 0.02 | -0.23 | 0.12 | -0.08 | -0.14 | 0.13
12 | C[C@@H](c1nc(-c2ccc(C#N)cc2)cs1)[C@](O)(Cn1cncn1)c1cc(F)ccc1F [Isavuconazole] | 11.95 ± 0.079 | -10.4 | -1.83 | -0.71 |  | 0.81 | 1.61 | 8.09 | 13.4 | 9.84 | 6.83 | 15.5 | 10.4 |  | 13.5 | 15.6 | 8.91
13 | C#C[C@]1(O)CC[C@H]2[C@@H]3CCC4=CCCC[C@@H]4[C@H]3CC[C@@]21C [Lynestrenol] | 12.5 ± 0.23 | 0.17 | -1.23 | -0.78 |  | -0.82 | -0.94 | -0.19 |  | -0.15 | -0.88 | -0.46 | 0.15 | -0.41 | -0.6 | 0.16 | 0.4
14 | O=C(c1ccc(OCCN2CCCCC2)cc1)c1c(-c2ccc(O)cc2)sc2cc(O)ccc12 [Raloxifene] | 12.3 ± 0.38 | 0.7 | -0.22 | 1.05 |  | -2.15 | 0.49 | 0.02 | -1.32 | 0.96 | 0.52 | 0.78 | -0.2 | -0.37 | 0.09 | 1.48 | -1.39
